Reference: PubChem BioAssay (Tox21)
Records with an inconclusive call do not appear. Calls of active or inactive are those of the source. Unless noted, calls follow the shape of the dose curve; as a rule, active = well fitted curve in the direction sought with a large enough effect in the repeat runs; inconclusive = weak or mixed curves; inactive = no such curve, though single readings can be large; an effect the other way counts as inactive or inconclusive.

Columns and labels:
[1] = qHTS assay to identify aromatase inhibitors - cell viability counter screen (AID 743084);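 also: cells stimulated with testosterone during compound exposure; nearly all actives have a fitted effect of over 55% in size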
[2] = molecular target: Aryl hydrocarbon receptor (Homo sapiens) (UniProt P35869); test: qHTS assay to identify small molecule that activate the aryl hydrocarbon receptor (AhR) signaling pathway (AID 743085);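 also: HG2L7.5c1 human HepG2 liver cells with stably integrated DRE-driven firefly reporter; series mostly up to about 70 µM; nearly all actives have a fitted effect of over 15% in size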
In short: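 HepG2 cells stably carrying a 20-DRE firefly luciferase reporter (HG2L7.5c1) treated with compound for 24 hr at 37C. Luciferase read by ONE-Glo luminescence, with CellTiter-Fluor viability read first.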

[3] = qHTS assay to identify small molecule that activate the aryl hydrocarbon receptor (AhR) signaling pathway - cell viability counter screen (AID 743086);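 also: HepG2 liver cells carrying the AhR DRE luciferase reporter; series mostly up to about 70 µM; nearly all actives have a fitted effect of over 45% in size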
In short: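 HepG2-AhR-luc (HG2L7.5c1) cells, 4000/well, treated 24 h at 37 C with compound; viability measured as CellTiter-Fluor fluorescence after 30 min in the same wells as the luciferase read.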

[4] = molecular target: Peroxisome proliferator-activated receptor gamma (Homo sapiens) (UniProt P37231); test: qHTS assay to identify small molecule agonists of the peroxisome proliferator-activated receptor gamma (PPARg) signaling pathway (AID 743094; active = well fitted activation curve with a large enough effect in the signal ratio in the repeat runs, not every such curve was filed as active; the % refers to the signal ratio)
In short: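 GeneBLAzer PPARg UAS-bla HEK293H cells were plated, rested 5 h, then exposed to compounds for 17 h at 37C. Beta-lactamase activity was read by LiveBLAzer B/G FRET substrate fluorescence after 1 h at room temperature.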

[5] = qHTS assay to identify small molecule antagonists of the peroxisome proliferator-activated receptor gamma (PPARg) signaling pathway - cell viability counter screen (AID 743194); also: nearly all actives have a fitted effect of over 55% in size
In short: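 Cytotoxicity counter screen in PPARg-bla HEK293H cells, same wells as reporter assay. Compounds plus 50 nM rosiglitazone (final) for 17 h at 37 C, then viability read by CellTiter-Glo luminescence.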

[6] = qHTS assay for small molecule agonists of the antioxidant response element (ARE) signaling pathway (AID 743202; active = well fitted activation curve with a large enough effect in the signal ratio in the repeat runs, not every such curve was filed as active; the % refers to the signal ratio)
In short: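 ARE-bla HepG2 cells (beta-lactamase reporter under the antioxidant response element), plated 5 hours, then exposed to compounds 16 hours at 37 C. LiveBLAzer B/G FRET substrate added for 2 hours at room temperature; fluorescence intensity read.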

[7] = qHTS assay for small molecule agonists of the antioxidant response element (ARE) signaling pathway - cell viability counter screen (AID 743203; calls by dose curve; also: nearly all actives have a fitted effect of over 55% in size)
In short: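 ARE-bla HepG2 cells were plated, rested 5 h at 37C/5% CO2, then exposed to compounds in DMSO for 16 h. Viability was read as CellTiter-Glo luminescence after 30 min at room temperature, in the same wells as the ARE screen.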

[8] = qHTS assay for small molecule activators of the heat shock response signaling pathway - cell viability counter screen (AID 743209); also: nearly all actives have a fitted effect of over 50% in size
In short: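 HSE-bla HeLa cells plated overnight, then exposed to Tox21 compounds (23 nL in DMSO) for 5 h at 37 C. After the bla reporter read, CellTiter-Glo was added in the same wells and luminescence read after 30 min at room temperature.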

[9] = qHTS assay for small molecule activators of the heat shock response signaling pathway (AID 743210; active = well fitted activation curve with a large enough effect in the signal ratio in the repeat runs, with a control signal flat, not every such curve was filed as active; the % refers to the signal ratio; also: series mostly up to about 63 µM)
In short: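 HSE-bla HeLa cells (beta-lactamase reporter under heat shock response elements), plated overnight, then exposed to compounds 5 h at 37 C; LiveBLAzer B/G FRET substrate added, 2.5 h at room temperature, fluorescence intensity read.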

[10] = qHTS assay to identify small molecule agonists of the peroxisome proliferator-activated receptor delta (PPARd) signaling pathway - cell viability counter screen (AID 743211); also: nearly all actives have a fitted effect of over 55% in size
In short: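 PPARd-bla HEK293H cells (3000/well) were pre-incubated 5 h at 37 C, then exposed to compound for 17 h at 37 C. After 2 h with LiveBLAzer substrate, CellTiter-Glo was added to the same wells; luminescence read after 30 min at room temperature.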

[11] = molecular target: Peroxisome proliferator-activated receptor delta (Homo sapiens) (UniProt Q03181); test: qHTS assay to identify small molecule agonists of the peroxisome proliferator-activated receptor delta (PPARd) signaling pathway (AID 743212; calls by dose curve)
In short: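 GeneBLAzer UAS-bla HEK293H cells carrying a PPARδ construct were exposed to compounds at 37 °C. Beta-lactamase activity was read by FRET fluorescence after 2 h at room temperature with LiveBLAzer B/G substrate.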

[12] = molecular target: Peroxisome proliferator-activated receptor delta (Homo sapiens) (UniProt Q03181); test: qHTS assay to identify small molecule antagonists of the peroxisome proliferator-activated receptor delta (PPARd) signaling pathway (AID 743215; active = well fitted inhibition curve with a large enough effect in the signal ratio in the repeat runs, not every such curve was filed as active; the % refers to the signal ratio; also: series mostly up to about 62 µM)
In short: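 PPARd-bla HEK293H cells (UAS-bla reporter) preincubated 5 h, then given compound plus 300 nM final L165041 agonist for 17 h at 37 C. Beta-lactamase activity read by LiveBLAzer B/G FRET substrate fluorescence after 2 h at room temperature.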

[13] = qHTS assay to identify small molecule agonists of the farnesoid-X-receptor (FXR) signaling pathway - cell viability counter screen (AID 743218); also: nearly all actives have a fitted effect of over 45% in size
In short: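 FXR-UAS-bla HEK 293T cells exposed to compounds for 16 h at 37C. Cytotoxicity read in the same wells by CellTiter-Glo luminescence after 30 min at room temperature, following the beta-lactamase FRET read.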

[14] = qHTS assay to identify small molecule antagonists of the farnesoid-X-receptor (FXR) signaling pathway - cell viability counter screen (AID 743221; active = well fitted cell-killing curve with a large enough effect in the repeat runs, not every such curve was filed as active; also: nearly all actives have a fitted effect of over 50% in size)
In short: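 GeneBLAzer FXR-UAS-bla HEK 293T cells, compound plus chenodeoxycholic acid (50 uM final), 16 h at 37 C. CellTiter-Glo added to the same wells after the beta-lactamase read; luminescence read after 30 min at room temperature as viability.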

[15] = molecular target: Vitamin D3 receptor (Homo sapiens) (UniProt P11473); test: qHTS assay to identify small molecule agonists of the vitamin D receptor (VDR) signaling pathway (AID 743222; calls by dose curve)
In short: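 VDR-bla cells plated 4 h at 37 C, then exposed to compounds for 16 h at 37 C. Beta-lactamase reporter activity measured by fluorescence after 2 h room-temperature loading with LiveBLAzer B/G FRET substrate.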

[16] = molecular target: Vitamin D3 receptor (Homo sapiens) (UniProt P11473); test: qHTS assay to identify small molecule antagonists of the vitamin D receptor (VDR) signaling pathway (AID 743223; active = well fitted inhibition curve with a large enough effect in the signal ratio in the repeat runs, not every such curve was filed as active; the % refers to the signal ratio)
In short: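 VDR-bla cells were treated with compound plus 3 nM final 1alpha,25-dihydroxyvitamin D3 for 16 h at 37C. Beta-lactamase reporter read by B/G FRET substrate fluorescence after 2 h at room temperature. qHTS format.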

[17] = qHTS assay to identify small molecule antagonists of the peroxisome proliferator-activated receptor delta (PPARd) signaling pathway - cell viability counter screen (AID 743213); also: nearly all actives have a fitted effect of over 50% in size
In short: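 Agonist-stimulated (L165041, 300 nM final) HEK293H PPARd UAS-bla cells are exposed to compounds for 17 h at 37 C, and ATP-based luminescence (CellTiter-Glo) from the same wells reports cytotoxicity.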

[18] = molecular target: Bile acid receptor (Homo sapiens) (UniProt Q96RI1); test: qHTS assay to identify small molecule antagonists of the farnesoid-X-receptor (FXR) signaling pathway (AID 743217; active = well fitted inhibition curve with a large enough effect in the signal ratio in the repeat runs, not every such curve was filed as active; the % refers to the signal ratio)
In short: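 FXR-UAS-bla HEK 293T cells (beta-lactamase reporter) given compound plus chenodeoxycholic acid (50 uM final), 16 h at 37C. LiveBLAzer B/G FRET substrate added for 2 h at room temperature; fluorescence read.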

[19] = molecular target: Bile acid receptor (Homo sapiens) (UniProt Q96RI1); test: qHTS assay to identify small molecule agonists of the farnesoid-X-receptor (FXR) signaling pathway (AID 743220; active = well fitted activation curve with a large enough effect in the signal ratio in the repeat runs, not every such curve was filed as active; the % refers to the signal ratio)
In short: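 Beta-lactamase reporter under UAS control in GeneBLAzer FXR HEK 293T cells (5000/well) measured with LiveBLAzer FRET substrate after 2 h at room temperature. Compound exposure lasted 16 h at 37C.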
% is scaled to controls: 0 for no effect and ±100 for the full control effect.

Sequence of Vitamin D3 receptor (Homo sapiens) (P11473 whole entry, looked up): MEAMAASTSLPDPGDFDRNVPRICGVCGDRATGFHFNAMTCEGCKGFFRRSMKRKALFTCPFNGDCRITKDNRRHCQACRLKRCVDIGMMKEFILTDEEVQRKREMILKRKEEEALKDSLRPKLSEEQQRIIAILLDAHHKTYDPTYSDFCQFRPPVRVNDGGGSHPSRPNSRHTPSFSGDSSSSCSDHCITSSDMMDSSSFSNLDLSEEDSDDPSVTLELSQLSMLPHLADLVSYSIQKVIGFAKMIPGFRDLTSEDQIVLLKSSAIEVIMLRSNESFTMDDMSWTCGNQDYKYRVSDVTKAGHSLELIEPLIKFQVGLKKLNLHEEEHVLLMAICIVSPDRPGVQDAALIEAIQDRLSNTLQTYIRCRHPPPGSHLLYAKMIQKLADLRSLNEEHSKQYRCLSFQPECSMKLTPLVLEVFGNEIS
Sequence of Peroxisome proliferator-activated receptor gamma (Homo sapiens) (P37231 whole entry, looked up): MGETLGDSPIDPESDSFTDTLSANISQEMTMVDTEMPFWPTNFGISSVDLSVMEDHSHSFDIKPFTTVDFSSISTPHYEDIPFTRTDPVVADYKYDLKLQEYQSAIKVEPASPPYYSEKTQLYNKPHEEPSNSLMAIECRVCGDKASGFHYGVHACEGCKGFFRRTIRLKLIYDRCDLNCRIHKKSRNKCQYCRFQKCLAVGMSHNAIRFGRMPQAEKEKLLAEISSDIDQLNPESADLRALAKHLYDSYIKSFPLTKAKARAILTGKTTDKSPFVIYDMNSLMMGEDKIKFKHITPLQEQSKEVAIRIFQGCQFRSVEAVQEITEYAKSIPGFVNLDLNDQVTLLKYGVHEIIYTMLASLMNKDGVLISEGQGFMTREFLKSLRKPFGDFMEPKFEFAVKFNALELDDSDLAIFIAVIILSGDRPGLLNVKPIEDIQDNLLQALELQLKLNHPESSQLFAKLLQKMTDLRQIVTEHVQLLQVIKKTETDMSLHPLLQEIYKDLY
Sequence of Bile acid receptor (Homo sapiens) (Q96RI1 whole entry, looked up): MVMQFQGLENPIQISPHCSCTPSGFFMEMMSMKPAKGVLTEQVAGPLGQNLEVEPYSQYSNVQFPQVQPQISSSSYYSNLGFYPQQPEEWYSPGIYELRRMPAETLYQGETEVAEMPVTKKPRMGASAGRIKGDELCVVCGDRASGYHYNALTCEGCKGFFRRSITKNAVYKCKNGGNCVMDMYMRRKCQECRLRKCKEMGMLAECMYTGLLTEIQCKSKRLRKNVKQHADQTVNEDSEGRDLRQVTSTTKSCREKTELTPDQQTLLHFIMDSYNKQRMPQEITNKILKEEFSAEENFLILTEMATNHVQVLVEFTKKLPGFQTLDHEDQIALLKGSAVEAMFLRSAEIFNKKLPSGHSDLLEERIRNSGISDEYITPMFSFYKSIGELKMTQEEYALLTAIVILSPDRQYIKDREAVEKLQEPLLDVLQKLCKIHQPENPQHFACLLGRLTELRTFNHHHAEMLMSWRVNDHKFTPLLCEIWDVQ
Sequence of Aryl hydrocarbon receptor (Homo sapiens) (P35869 whole entry, looked up): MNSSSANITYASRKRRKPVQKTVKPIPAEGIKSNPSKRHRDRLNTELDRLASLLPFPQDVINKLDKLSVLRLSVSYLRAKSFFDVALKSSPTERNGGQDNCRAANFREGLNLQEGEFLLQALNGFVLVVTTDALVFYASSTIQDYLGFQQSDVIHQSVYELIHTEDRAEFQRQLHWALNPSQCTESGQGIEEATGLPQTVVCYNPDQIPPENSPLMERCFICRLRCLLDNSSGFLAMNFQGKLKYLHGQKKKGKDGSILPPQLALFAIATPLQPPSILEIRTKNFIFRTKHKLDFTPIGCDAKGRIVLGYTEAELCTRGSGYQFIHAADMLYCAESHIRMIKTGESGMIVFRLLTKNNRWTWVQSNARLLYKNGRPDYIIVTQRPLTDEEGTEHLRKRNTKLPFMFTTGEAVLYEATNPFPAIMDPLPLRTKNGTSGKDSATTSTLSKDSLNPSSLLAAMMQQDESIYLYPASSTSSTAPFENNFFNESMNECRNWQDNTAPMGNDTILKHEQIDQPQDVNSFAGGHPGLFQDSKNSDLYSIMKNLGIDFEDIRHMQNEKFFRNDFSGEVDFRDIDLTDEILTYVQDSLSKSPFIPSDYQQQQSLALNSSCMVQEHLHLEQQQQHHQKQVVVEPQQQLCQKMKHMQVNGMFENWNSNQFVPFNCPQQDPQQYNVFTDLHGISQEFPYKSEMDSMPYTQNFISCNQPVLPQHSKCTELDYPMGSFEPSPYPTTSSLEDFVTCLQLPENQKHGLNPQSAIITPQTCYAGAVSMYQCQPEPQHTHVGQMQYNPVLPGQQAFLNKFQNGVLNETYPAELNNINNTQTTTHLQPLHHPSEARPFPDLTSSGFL
Sequence of Peroxisome proliferator-activated receptor delta (Homo sapiens) (Q03181 whole entry, looked up): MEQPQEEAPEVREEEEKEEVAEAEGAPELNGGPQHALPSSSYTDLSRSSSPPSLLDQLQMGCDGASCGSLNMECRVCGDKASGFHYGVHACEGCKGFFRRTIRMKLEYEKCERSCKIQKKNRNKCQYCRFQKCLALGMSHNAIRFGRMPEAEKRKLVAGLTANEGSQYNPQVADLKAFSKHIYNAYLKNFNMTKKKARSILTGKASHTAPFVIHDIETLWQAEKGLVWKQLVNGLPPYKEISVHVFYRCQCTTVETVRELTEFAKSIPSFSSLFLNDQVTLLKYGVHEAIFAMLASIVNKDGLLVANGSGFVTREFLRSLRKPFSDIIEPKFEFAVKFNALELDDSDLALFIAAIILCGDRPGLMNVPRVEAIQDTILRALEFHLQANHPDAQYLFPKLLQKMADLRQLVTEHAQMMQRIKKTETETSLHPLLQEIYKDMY

COC(=O)c1ccccc1C(=O)O
inactive: Potency [1] | Potency [2] | Potency [3] | Potency [4] | outcome [5] | Potency [6] | outcome [7] | Potency [8] | outcome [9] | outcome [10] | outcome [11] | outcome [12] | outcome [13] | outcome [14] | outcome [15] | outcome [16]

NCC1(Cc2noc(=O)[nH]2)CCCCC1
inactive: Potency [1] | Potency [2] | Potency [3] | Potency [4] | outcome [5] | outcome [7] | Potency [8] | outcome [10] | outcome [11] | outcome [17] | outcome [12] | outcome [13] | outcome [14] | outcome [15]

CC(C)OC(=O)CCC(=O)OC(C)C
inactive: Potency [1] | Potency [2] | Potency [3] | Potency [4] | outcome [5] | outcome [7] | Potency [8] | outcome [9] | outcome [10] | outcome [11] | outcome [17] | outcome [12] | outcome [18] | outcome [13] | outcome [19] | outcome [14] | outcome [15] | outcome [16]

CC(C)CCOC(=O)c1ccccc1
inactive: Potency [1] | Potency [2] | Potency [3] | Potency [4] | outcome [5] | Potency [6] | outcome [7] | Potency [8] | outcome [9] | outcome [10] | outcome [17] | outcome [12] | outcome [13] | outcome [19] | outcome [14] | outcome [15] | outcome [16]

C=C(C)C1CC=C(C)C(=O)C1 (stereo not given)
inactive: Potency [1] | Potency [2] | Potency [3] | Potency [4] | outcome [5] | Potency [6] | outcome [7] | Potency [8] | outcome [9] | outcome [10] | outcome [17] | outcome [13] | outcome [14] | outcome [15] | outcome [16]

O=NN(CCCl)C(=O)NC1CCCCC1
inactive: Potency [1] | Potency [2] | Potency [3] | Potency [4] | outcome [5] | Potency [6] | outcome [7] | outcome [9] | outcome [10] | outcome [11] | outcome [17] | outcome [12] | outcome [18] | outcome [13] | outcome [14]

CC(C)COC(=O)c1ccccc1
inactive: Potency [1] | Potency [2] | Potency [3] | Potency [4] | outcome [5] | Potency [8] | outcome [10] | outcome [11] | outcome [17] | outcome [12] | outcome [13] | outcome [15]

CC(=O)OCC(=O)Nc1cc(C#N)cc(NC(=O)COC(C)=O)c1Cl
inactive: Potency [1] | Potency [2] | Potency [3] | Potency [4] | outcome [5] | Potency [6] | outcome [7] | Potency [8] | outcome [9] | outcome [10] | outcome [13] | outcome [14] | outcome [15] | outcome [16]

N[C@@H](Cc1ccc(O)cc1)C(=O)O
inactive: Potency [1] | Potency [2] | Potency [3] | Potency [4] | activity change, negative = cytotoxicity [5] 3.31% [at 13.2 µM] | activation [6] -7.61% [at 8.36 µM] | viability change, negative = cytotoxic [7] 19.5% [at 8.36 µM] | activity change, negative = cytotoxicity [8] -1.43% [at 13.2 µM] | activation [9] 0.612% [at 13.2 µM] | activity change, negative = cytotoxicity [10] 3.38% [at 13.2 µM] | viability change, negative = cytotoxic [17] 14.5% [at 13.7 µM] | viability change, negative = cytotoxic [13] -2.1% [at 13.2 µM] | activity change, negative = cytotoxicity [14] -1.49% [at 13.2 µM] | activation [15] 10.9% [at 13.4 µM]
